The source of these data is PubChem BioAssay AID893 (National Center for Advancing Translational Sciences (NCATS), 2007).

Structures are written as SMILES. Out of some 75,000 compounds screened, about 5,700 (7.6%) were called active. Another 7% or so got no clear call; they are omitted. The sample holds actives, similar compounds and a random draw of the others, so the mix is not that of the screen. A number with no mark means an inactive call. The call rests on the fitted dose curve; in most records, active means well fitted inhibition curve with a large enough effect; inconclusive means small, poorly fitted or top-dose-only effect; inactive means no such curve, though single readings can be large or run the other way.
On the % scale 0 is the no-effect control and ±100 the full control effect; potency means the concentration at half of the fitted maximal effect.

The target in the assay is 3-hydroxyacyl-CoA dehydrogenase type-2 (Homo sapiens) (UniProt Q99714). Kind of assay: qHTS Assay for Inhibitors of HSD17B4, hydroxysteroid (17-beta) dehydrogenase 4.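 Further: the protocol describes HADH2 (HSD17B10) and not the HSD17B4 of the title; nearly all actives have a fitted effect of over 70% in size.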 Conditions: recombinant HSD17B10, NADH fluorescence kinetic; series mostly up to 57.1 µM; activity change, negative = inhibition: at the top concentration. The procedure, abridged: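 Activity followed as NADH fluorescence increase (ex 360, em 450 nm) every 30 seconds for 4 min, using final 90 uM beta-hydroxybutyryl CoA and 1 mM NAD+. Recombinant His-tagged enzyme, 20 nM, pH 9.0 Tris buffer, 15 min compound preincubation.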
For `CCOc1cc(C2C(C(=O)OC)=CN(C3CCCC3)C=C2C(=O)OC)cc(Br)c1O`, the Potency was 25.1 µM (active). For the compound `Cc1cc(C)nc(N2CCN(c3ncnc4c3oc3ccccc34)CC2)n1`, the “activity change, negative = inhibition” value was 15.4%.

For the compound `Cc1ccc(NC(=O)CCN2CCc3ccccc3C2)cc1`, the “activity change, negative = inhibition” value was -4.15%. As to `CCCCCCCCCc1ccc(OCCOCCOCCOCCOCCOCCOCCOCCOCCO)cc1`, the “activity change, negative = inhibition” value is -0.847%. Same read-out and setting: with `COc1ccc(C(CC(=O)O)NC(=O)Cc2ccccc2)cc1` (stereo not drawn) the figure was 4.15%. The same measure, in the same setting: the result for `O=C(COC(=O)c1ccc(Oc2ccccc2)cc1)Nc1nnc(-c2ccccc2)o1` reads -2.42%.

As for `COc1ccc(NC(=O)c2ccc(OC)cc2)cc1`, the “activity change, negative = inhibition” value is -3.22%.

`O=C(CSc1nnc(-c2ccc(NS(=O)(=O)c3ccccc3)cc2)o1)NCC1CCCO1` (stereo not drawn): the “activity change, negative = inhibition” value was -16.5%.

As for `CCCCCNC(=O)Cc1ccc(OC)cc1`, the “activity change, negative = inhibition” value is 3.9%. In the case of `c1ccc(-c2cn3cccnc3n2)cc1`, the Potency is 25.1 µM (active). Still for that read-out and setting: with `O=C(c1ccco1)N1CCC2(CC1)CCN(c1ncccn1)CC2` the figure was 31.6 µM (active). Take `O=C(Nc1nnc(CCc2ccccc2)s1)C1CCCO1` (stereo not drawn): the “activity change, negative = inhibition” value is -4.21%.

For `COc1ccc(CC(=O)Nc2ccc(-c3nnc(-c4ccc(C)cc4)o3)cc2)cc1`, the Potency is 2.51 µM (active).

For `CCCCNC(=O)CSc1nccn1Cc1ccccc1`, the “activity change, negative = inhibition” value was 2.3%.

With `CC(=O)Nc1cc(C(=O)O)ccc1S(=O)(=O)c1ccc(Cl)cc1`, the “activity change, negative = inhibition” value is -0.596%. Take `O=S1(=O)CCN2C(=N1)SC1=C2CCN(Cc2ccccc2)C1`: the “activity change, negative = inhibition” value is 5.31%. Consider `COC(=O)C(C(=O)OC)[C@@H]1CCCC(=O)C1`, for which the activity change, negative = inhibition is 8.89% [at 11.4 µM]. With `O=C(NC1CCN(Cc2ccccc2)CC1)c1ccccc1F`, the “activity change, negative = inhibition” value is 12.8%.

`COc1ccc2c3c(c(=O)oc2c1OCC(=O)C(C)(C)C)CCCC3`: the Potency is 25.1 µM (active). On to `COc1ccccc1C(=O)NCCn1cc(SCC(=O)NCc2ccco2)c2ccccc21`, for which the “activity change, negative = inhibition” value is -14.1%.

As to `O=C(CS(=O)(=O)Cc1ccccc1)NCC1CCCO1` (stereo not drawn), the “activity change, negative = inhibition” value is 2.9%. The same measure, in the same setting: the result for `CC(NC(=O)c1ccc(Cl)cc1)C(=O)N1CCCCC1` (stereo not drawn) reads -7.28%.

For the compound `O=C(COC(=O)c1ccccc1C(=O)c1ccccc1)c1ccco1`, the “activity change, negative = inhibition” value is 7.35%. The same measure, in the same setting: with `COc1ccc(-c2noc(COc3ccc(Cl)c(C)c3)n2)cc1` the figure was -1.03%; with `CCSc1nc(C)nc2c1oc1ccccc12`, -23.1%.

With `Cc1ccccc1NC(=O)c1ccccc1`, the “activity change, negative = inhibition” value is -1.95%. On the same count and under the same terms, with `COC(=O)[C@H](C(C)C)n1c(C)c(C(C)=O)c(C(C)=O)c1C` the figure was 0.196%; with `Cn1c2c(c(=O)n(C)c1=O)C(c1ccc(O)cc1)Nc1ccccc1O2` (stereo not drawn), -8.25%. For the compound `COc1cccc(-c2nc3cc(C)ccc3o2)c1`, the Potency was 25.1 µM (active). For `Fc1ccc2[nH]c3c(N4CCSCC4)ncnc3c2c1`, the Potency is 25.1 µM (active). For the compound `O=C(CSc1nc2ccccc2o1)N1CCN(c2ccc(Cl)cc2)CC1`, the “activity change, negative = inhibition” value is 5%.

For `COc1ccc2[nH]c(=O)c(CN(Cc3nnnn3CCc3ccccc3)CC3CCCO3)cc2c1` (stereo not drawn), the Potency is 25.1 µM (active). Consider `Cc1nc2ccccc2c2oc(C(=O)NCC3CCCO3)cc12` (stereo not drawn), for which the Potency is 31.6 µM (active).

`COC(=O)Nc1c(C)n(C)n(-c2ccccc2)c1=O`: the “activity change, negative = inhibition” value is -2.47%. Same read-out and setting: the result for `CC(C)CO` reads 1.5%; that for `COc1ccc(Br)cc1S(=O)(=O)N1CCN=C1C`, 4.44%; that for `O=C(CCCCn1c(=O)[nH]c2ccccc2c1=O)NCc1ccc2c(c1)OCO2`, -18.5%. Consider `CS(=O)(=O)N1CCC[C@@]2(CCN(c3ccncc3)C2)C1`, for which the “activity change, negative = inhibition” value is -5.74%.

Take `CC(C)(C)Nc1c(N)c(=O)oc2ccccc12`: the “activity change, negative = inhibition” value was 0.0117%. Turning to `CC1=C(C(=O)Nc2ccccc2)C(c2cccs2)C(C#N)=C(SCC#N)N1` (stereo not drawn), the Potency is 31.6 µM (active). Consider `COc1ccc(-n2c(SCC(=O)OC(C)C)nnc2-c2ccccn2)cc1`, for which the “activity change, negative = inhibition” value was 6.34%. Still for that read-out and setting: with `COc1ccc(CCNC(=O)c2ccco2)cc1` the figure was 11.8%. For the compound `CCOC(=O)C1C(=O)NC(N2CCN(c3ccccc3)CC2)=NC1c1ccco1` (stereo not drawn), the “activity change, negative = inhibition” value was 8.24%. The same measure, in the same setting: with `COCc1cc(C)nc(Nc2cc(C)ccc2C)c1C#N` the figure was -11.9%. With `O=C(CCC(=O)c1cccs1)NCc1ccccc1`, the “activity change, negative = inhibition” value is 9.75%. On the same count and under the same terms, the result for `Cc1c(C(=O)OCc2cc(=O)n3cc(Br)ccc3n2)oc2ccccc12` reads 13.2%; that for `Cc1ccc(NC(=O)C2CCCN(S(=O)(=O)c3c(C)noc3C)C2)c(C)c1` (stereo not drawn), -2.12%.

Consider `O=c1cccc(-c2ccc(Br)cc2)o1`, for which the “activity change, negative = inhibition” value is -12%. On the same count and under the same terms, with `CC(=O)NC1=NC(=O)CS1` the figure was 9.12%; with `COc1ccc(NC(=O)Nc2cccc3cccnc23)cc1`, -0.606%.

As to `CCOC(=O)c1cccc(NC(=O)CN(c2ccc(C)cc2)S(=O)(=O)c2c(C)noc2C)c1`, the “activity change, negative = inhibition” value was 5.58%.

For the compound `COC(=O)c1ccc(C(NC(=O)OCc2ccccc2)/C(C)=C/[C@@H](C)C(=O)NCc2cc(C)on2)cc1` (stereo partly drawn), the “activity change, negative = inhibition” value was -4.34%. With `COCCNC(=O)C(c1ccc(C)o1)N(Cc1cccs1)C(=O)c1snc(C(N)=O)c1N` (stereo not drawn), the Potency is 25.1 µM (active).
